# Measurements from PubChem BioAssay (NCI).
# The panel holds about 83,000 compounds, 20% with a hit somewhere; the sample as a whole holds those more often.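 Note: values are percent growth. 100 is the growth of untreated cells, values between 100 and 0 indicate rising inhibition; between -100 and 0 indicates cell death.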 Unmarked numbers belong to inactive results. Activity calls are given as the source filed them. How the source made its calls: active means growth percent below 10; inactive means the rest.
# Assays:
# Experiment in all cases: NCI-60 one-dose screen, 48 h (100 = growth as untreated, 0 = no growth, -100 = all killed)
# Conditions in all cases: 10 µM unless noted
# [1] = test system: NCI-H23 lung
# [2] = test system: NCI-H226 lung
# [3] = test system: NCI-H322M lung
# [4] = test system: HOP-62 NSCLC
# [5] = test system: NCI-H460 lung
# [6] = test system: HOP-92 NSCLC
# [7] = test system: NCI-H522 lung
# [8] = test system: A549/ATCC NSCLC
# [9] = test system: 786-0 renal
# [10] = test system: COLO 205 colon
# [11] = test system: DU-145 prostate
# [12] = test system: K-562 leukemia
# [13] = test system: MALME-3M melanoma
# [14] = test system: MDA-MB-231 breast
# [15] = test system: RXF 393 renal
# [16] = test system: SF-268 CNS
# [17] = test system: SF-295 CNS
# [18] = test system: SF-539 CNS
# [19] = test system: UACC-257 melanoma
# [20] = test system: M14 melanoma
Structure (SMILES),growth [1],growth [2],growth [3],growth [4],growth [5],growth [6],growth [7],growth [8],growth [9],growth [10],growth [11],growth [12],growth [13],growth [14],growth [15],growth [16],growth [17],growth [18],growth [19],growth [20]
COc1cc2c(cc1OC)C(=O)/C(=C/c1cc(C)c(O)c(C)c1)S2,39.2%,55.7%,50.4%,39.4%,18.5%,88.6%,-7.24% (active),36.9%,39.6%,104%,25.3%,12%,71.7%,56.9%,-6.02% (active),72.9%,18.4%,-3.74% (active),70.7%,19.1%
O=C(CCN1CCCC1)Nc1ccc2c(NCCCCc3ccccc3)c3ccccc3nc2c1,-57.9% (active),63.1%,-24.8% (active),-46.6% (active),-69% (active),-2.02% (active),-38.7% (active),-45.5% (active),15%,-47.1% (active),-61.8% (active),-31.2% (active),-88.7% (active),-74.9% (active),7.61% (active),-73.2% (active),43.4%,-70.3% (active),-60.8% (active),-72.6% (active)
COc1cc2nc(-c3ccc(Cl)cc3)cc(OCCCN3CCCC3)c2cc1OC,62.8%,-13.5% (active),58.5%,45.3%,25.2%,25%,38.1%,41.5%,67.4%,21.5%,41.7%,21.1%,50%,21.5%,42.8%,54.5%,-17% (active),42.6%,31.7%,-29.7% (active)
CCCCCCCCO/N=C\c1c2c(O)c3c(O)c(C)c4c(c3c1O)C(=O)C(C)(O/C=C\C(OC)C(C)C(OC(C)=O)C(C)C(O)C(C)C(O)C(C)/C=C\C=C(\C)C(=O)N2)O4 (stereo not drawn),22.2%,28%,45.9%,36%,3.79% (active),-4.97% (active),5.64% (active),17.4%,27.9%,4.9% (active),32.9%,16.7%,40.7%,12.7%,38.7%,43.1%,4.44% (active),42.9%,8.62% (active),27%
CC1=C(C(=O)/C=C/c2ccc(N(C)C)cc2)C(c2ccccc2)NC(=S)N1 (stereo not drawn),93.3%,93.8%,103%,106%,108%,96.6%,91%,106%,101%,119%,107%,92.1%,108%,100%,107%,97.8%,110%,97.1%,99.7%,
COc1cccc(-c2nc3occn3c2-c2ccnc(NCCNS(=O)(=O)c3ccc(C(F)(F)F)cc3)n2)c1,98.2%,75.8%,98.9%,119%,88%,95.9%,86.6%,87.9%,79.5%,77.7%,96.4%,71.6%,107%,87.2%,90.8%,88.2%,99.1%,104%,121%,
COc1cc2c(c(O)c1Cl)C(=O)c1c(O)cc(C[C@H](C)O)cc1[C@H]2[C@H]1c2cc(C[C@H](C)O)cc(O)c2C(=O)c2c1cc(OC)c(Cl)c2O,9.36% (active),19%,17.7%,12.4%,-0.266% (active),-24.2% (active),5.59% (active),12.5%,14.3%,-72.5% (active),23.8%,11.7%,-32.6% (active),-57.9% (active),10.4%,21.4%,-14.6% (active),-8.14% (active),-4.04% (active),19%
COc1cc2nc(-c3ccc(Cl)cc3)cc(OCCCN3CCCCC3)c2cc1OC,64.7%,-9.93% (active),63.1%,54.7%,25.6%,34.2%,34%,36%,72.5%,16.1%,40.9%,14.3%,46.1%,27.4%,39.1%,57.5%,-51.3% (active),49.5%,-0.848% (active),-28.2% (active)
NC1[C@H](c2c[nH]c3ccccc23)c2c([nH]c3ccccc23)[C@H]1c1c[nH]c2ccccc12 (stereo partly drawn),85.7%,92.1%,91.6%,90.1%,97.1%,84.2%,88.5%,90.6%,96.4%,110%,95.3%,90.8%,88.9%,75.7%,104%,84.4%,92.9%,100%,111%,92.3%
COC(=O)N[C@H]1CCc2c(Cl)c(OC)c(OC)c(OC)c2-c2ccc(SC)c(=O)cc21,34%,22.7%,35.4%,38%,-11.4% (active),1.96% (active),21.7%,19.8%,7.29% (active),-24.3% (active),-11.1% (active),7.05% (active),36.8%,-2.11% (active),20.3%,20.2%,12%,-0.571% (active),68.3%,0.0864% (active)
C[C@H]1[C@H](C)CC[C@]2(C(=O)NCC#CCN3CCN(C)CC3)CC[C@]3(C)C(=CC[C@@H]4[C@@]5(C)Cc6c([nH]c7ccccc67)C(C)(C)[C@@H]5CC[C@]43C)[C@H]12,100%,100%,92.8%,93.1%,3.53% (active),63.8%,82.6%,69.7%,66.9%,53.1%,73.1%,1.37% (active),61.6%,63.8%,84.9%,82.5%,106%,84.8%,97%,71.3%
COc1cc(C2=C(c3cn(C)c4ccccc34)COC2=O)cc(OC)c1OC,14.2%,15.3%,26.6%,31.7%,3.03% (active),19.1%,3.38% (active),18.4%,20.9%,-4.65% (active),19.9%,6.17% (active),44.5%,22.5%,-21% (active),25.8%,-5.22% (active),-19.7% (active),67.4%,-13.9% (active)
O=c1[nH]nc(-c2ccccc2)c2sc3ncc(-c4ccc(Br)cc4)n3c12,61.6%,43.8%,72.3%,48.8%,33.8%,65.3%,-1.56% (active),82.9%,53%,37.2%,28.6%,16.1%,52.4%,69.1%,57.9%,51%,48.9%,41.3%,66%,42.3%
O=C(CCN1CCCC1)Nc1ccc2c(Nc3ccc(F)cc3)c3ccccc3nc2c1,-12.8% (active),42.7%,-14.6% (active),-12.5% (active),-66.4% (active),4.17% (active),-22.6% (active),-21.8% (active),-35.9% (active),-33.2% (active),-46% (active),0.179% (active),-90.1% (active),-17.2% (active),7.89% (active),16.3%,15.2%,-74.5% (active),-57.1% (active),-80.7% (active)
CCCCCCNC(=O)Oc1ccc(/C(=C(\C)c2ccccc2)c2ccc(OCCCN(C)C)cc2)cc1,82.8%,104%,75.2%,98.3%,39.1%,83.7%,88.9%,72.7%,71%,58.1%,99.6%,3.9% (active),54%,82.7%,75.4%,79.4%,93.7%,79.4%,86.2%,40.1%
O=C(CCN1CCCC1)Nc1ccc2c(Nc3ccc(Br)cc3)c3ccccc3nc2c1,18.8%,62%,-11.4% (active),-19.5% (active),-69.2% (active),31.3%,-25% (active),-42.4% (active),42.8%,-42.9% (active),-70.8% (active),-43.1% (active),-86.2% (active),-49.4% (active),47%,-7.83% (active),46.3%,-67.9% (active),-48.4% (active),-75% (active)
